Experimental data from PubChem BioAssay (EPA / NIEHS).
Inconclusive results are not listed. Active and inactive are the calls of the source. Rule for the calls: active = hit-call score of the fitted dose curve at least 0.9, where 1 is the maximum; inconclusive = response in the unintended direction; inactive = score below 0.9.

Tests used:
[1] = TOX21_p53_BLA_p2_viability: Viability Assessment in the Tox21 HCT-116 p53 Agonism Beta-lactamase Assay, Phase 2 (AID 2283591);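 note: compound exposure lasted 16 h at 37 °C; actives lower the ATP signal meaning cytotoxicity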
In short: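 HCT-116 p53-bla cells (4000/well) rested 5 h at 37C, then received compounds in DMSO (217-fold dilution) for 16 h at 37C, 5% CO2. After the CCF4 read, CellTiter-Glo was added; ATP luminescence was read after 30 min at room temperature.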

[2] = TOX21_p53_BLA_p4_viability: Viability Assessment in the Tox21 HCT-116 p53 Agonism Beta-lactamase Assay, Phase 4 (AID 2283597);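 note: hits lower the luminescence signal meaning cytotoxicity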
In short: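 Cells plated, 5 h pre-incubation; DMSO compounds pinned (217-fold dilution); 16 h, 37C/5% CO2; CCF4-AM 2 h RT; CellTiter-Glo 30 min RT; luminescence read.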

[3] = molecular target: Cellular tumor antigen p53 (Homo sapiens) (UniProt P04637); assay: TOX21_p53_BLA_p5_ratio: Tox21 HCT-116 p53 Agonism Beta-lactamase Assay, Ratio, Phase 5 (AID 2283599)
In short: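 HCT-116 cells carrying a p53-inducible beta-lactamase reporter were seeded at 4000 cells/well and dosed after 5 h with compound in DMSO (217-fold dilution). After 16 h at 37C, CCF4-AM substrate was added for 2 h, and the 460/530 nm emission ratio was scored as gain-of-signal versus DMSO.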

[4] = TOX21_p53_BLA_p5_viability: Viability Assessment in the Tox21 HCT-116 p53 Agonism Beta-lactamase Assay, Phase 5 (AID 2283600)
In short: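 4000 cells/well; 5 h pre-incubation; DMSO compounds pin-transferred, 217-fold dilution; 16 h, 37C/5% CO2; CCF4-AM 2 h RT; CellTiter-Glo 30 min RT; luminescence.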

[5] = molecular target: Cellular tumor antigen p53 (Homo sapiens) (UniProt P04637); assay: TOX21_p53_BLA_p4_ratio: Tox21 HCT-116 p53 Agonism Beta-lactamase Assay, Ratio, Phase 4 (AID 2283601)
In short: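 HCT116 cells carrying an inducible beta-lactamase reporter were plated at 4000 cells/well, rested 5 h, then exposed to compounds in DMSO (217-fold dilution) for 16 h at 37C. CCF4-AM substrate was loaded 2 h at room temperature; 460/530 nm emission ratio scored gain-of-signal versus DMSO.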

[6] = TOX21_p53_BLA_p3_viability: Viability Assessment in the Tox21 HCT-116 p53 Agonism Beta-lactamase Assay, Phase 3 (AID 2283593);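 note: cells exposed to compound for 16 h before reading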
In short: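 HCT-116 cells (4000/well) rested 5 h at 37C, then got DMSO compounds by pin tool (217-fold dilution) for 16 h at 37C, 5% CO2. After the bla read, CellTiter-Glo was added and luminescence read at 30 min, room temperature.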

[7] = molecular target: Cellular tumor antigen p53 (Homo sapiens) (UniProt P04637); assay: TOX21_p53_BLA_p3_ratio: Tox21 HCT-116 p53 Agonism Beta-lactamase Assay, Ratio, Phase 3 (AID 2283596)
In short: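 HCT116 p53-bla cells (4000/well) given compound in DMSO (217-fold dilution) after 5 h, incubated 16 h at 37C. CCF4-AM substrate 2 h at room temperature; 460/530 nm emission ratio, gain fitted against DMSO.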

Measured: outcome

Chain of Cellular tumor antigen p53 (Homo sapiens) (P04637 whole entry, looked up): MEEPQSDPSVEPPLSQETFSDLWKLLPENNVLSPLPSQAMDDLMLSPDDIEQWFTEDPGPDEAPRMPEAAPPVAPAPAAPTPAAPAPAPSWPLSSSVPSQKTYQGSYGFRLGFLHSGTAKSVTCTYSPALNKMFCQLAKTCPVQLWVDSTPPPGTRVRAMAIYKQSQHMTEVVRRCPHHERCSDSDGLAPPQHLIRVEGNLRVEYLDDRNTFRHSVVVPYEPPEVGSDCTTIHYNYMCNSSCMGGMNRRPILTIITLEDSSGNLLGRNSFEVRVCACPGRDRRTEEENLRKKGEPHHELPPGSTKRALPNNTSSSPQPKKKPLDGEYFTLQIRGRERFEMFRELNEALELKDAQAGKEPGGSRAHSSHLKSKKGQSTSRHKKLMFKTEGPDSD

ClC(Cl)=C(Cl)Cl
not listed: [6] | [7]
inactive: all other assays above

Cc1cc(C)c(C(=O)P(=O)(C(=O)c2c(C)cc(C)cc2C)c2ccccc2)c(C)c1
inactive: [1] | [6] | [3] | [5]

O=[N+]([O-])c1cc(Cl)c(Cl)c(Cl)c1
inactive: [1] | [7] | [3] | [4]

O=C(CCCN1CCC(n2c(=O)[nH]c3ccccc32)CC1)c1ccc(F)cc1
inactive: [1] | [6] | [2] | [5]
